{"source": "PubChem BioAssay AID2284363", "about": "(EPA ToxCast)", "note": "Active and inactive are the calls of the source. How the source made its calls: active means hit-call score of the fitted dose curve at least 0.9, where 1 is the maximum; inactive means score below 0.9.", "data": [{"target": "Nuclear factor erythroid 2-related factor 2 (Homo sapiens) (UniProt Q16236)", "sequence (Q16236 whole entry, looked up)": "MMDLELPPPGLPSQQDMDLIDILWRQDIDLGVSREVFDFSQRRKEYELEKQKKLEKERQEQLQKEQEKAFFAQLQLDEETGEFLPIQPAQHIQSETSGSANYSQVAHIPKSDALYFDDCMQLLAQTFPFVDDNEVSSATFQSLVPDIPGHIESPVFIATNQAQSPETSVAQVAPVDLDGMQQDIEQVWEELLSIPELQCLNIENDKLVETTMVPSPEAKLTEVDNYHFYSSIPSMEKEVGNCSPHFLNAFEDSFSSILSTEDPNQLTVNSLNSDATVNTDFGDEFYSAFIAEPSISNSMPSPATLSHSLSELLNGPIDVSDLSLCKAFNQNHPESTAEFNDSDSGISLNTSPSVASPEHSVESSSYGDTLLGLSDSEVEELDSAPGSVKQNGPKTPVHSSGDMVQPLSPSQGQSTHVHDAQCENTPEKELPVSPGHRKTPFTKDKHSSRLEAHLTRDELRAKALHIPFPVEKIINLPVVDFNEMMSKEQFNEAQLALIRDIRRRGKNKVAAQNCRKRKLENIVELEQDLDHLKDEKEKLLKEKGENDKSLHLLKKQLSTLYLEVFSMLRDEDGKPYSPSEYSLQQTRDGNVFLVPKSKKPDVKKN", "experiment": "ERF_US_NR_hNFE2L2: Eurofins (ERF) Cell Based Nuclear Translocation LeadHunter Assay for human Transcription Factor Keap1-Nrf2 Agonism", "method": "ERF_US_NR_hNFE2L2 is a cell-based, single-readout assay that uses extracted gene-proteins in a cell-line assay. Measurements were taken 6 hours after chemical dosing in a 384-well plate. See Keap1-Nrf2 Human Transcription Factor Cell Based Agonist Nuclear Translocation Assay, DiscoverX.ERF_US_NR_hNFE2L2 is an assay component calculated from the ERF_US_NR_hNFE2L2 assay. It is designed to measure protein fragment complementation using a type of binding reporter as detected by chemiluminescence with fluorimetry technology.Data from the assay component ERF_US_NR_hNFE2L2 was analyzed at the assay endpoint, ERF_US_NR_hNFE2L2, in the positive analysis fitting direction relative to DMSO as the negative control and baseline of activity. Using a type of binding reporter, gain-of-signal activity can be used to understand changes in binding as they relate to gene NFE2L2. To generalize the intended target to other relatable targets, this assay endpoint is annotated to the dna binding intended target family, where the subfamily is basic leucine zipper.\nCells were seeded in a total volume of 20 uL into white walled, 384-well microplates and incubated at 37C overnight prior to testing.For agonist determination, cells were incubated with sample to induce response. Intermediate dilution of sample stocks was performed to generate 5X sample in assay buffer. 5 uL of 5X sample was added to cells and incubated at room temperature for 6 hours. Final assay vehicle concentration was 1%. The results are expressed as a percent efficacy relative to the maximum response of the control ligand.", "values": [{"compound": "O=C(O)C(F)(F)C(F)(F)C(F)(F)F", "outcome": "inactive"}, {"compound": "O=C(O)C(F)(F)C(F)(F)C(F)(F)C(F)(F)C(F)(F)C(F)(F)C(F)(F)C(F)(F)Cl", "outcome": "inactive"}, {"compound": "OCCC(F)(F)C(F)(F)C(F)(F)C(F)(F)C(F)(F)C(F)(F)C(F)(F)C(F)(F)F", "AC50": "1940 nM (active)"}, {"compound": "O=C(O)CCC(F)(F)C(F)(F)C(F)(F)C(F)(F)C(F)(F)F", "outcome": "inactive"}]}]}
